MBNL1 CUG block = blocks human MBNL1 binding to CUG repeat RNA | TR-FRET MBNL1-His/biotin-(CUG)12 binding, 665/545 ratio | Potency, µM (doses to about 57.5 µM), without a hit: top-dose activity change, negative = inhibition, actives largely listed as inhibitors | hit rate 0.036% among 280,000 | AID 2675; active = well fitted inhibition curve with a large enough effect in the signal ratio, with a control signal flat, not every such curve was filed as active; inconclusive = small, poorly fitted or top-dose-only effect, or effect the other way, or a change in a side signal; inactive = no such curve, though single readings can be large or run the other way; the % refers to the signal ratio; also: potency is read from the fitted curve at half-maximal effect; % is scaled to controls: 0 for no effect and ±100 for the full control effect
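TR-FRET between His-tagged MBNL1 and biotin-(CUG)12 RNA, detected with Tb anti-His antibody (0.055 ng/ul) and streptavidin-XL665 (5 nM), 60 min at room temperature. Compounds titrated 92 nM to 58 uM; 665/545 nm ratio normalized to buffer and complex controls.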
RORgamma inh = ROR gamma (mouse) transcription inhibition. hit rate 5.4% among 310,000. Drosophila S2 Gal4-RORgamma UAS-luciferase reporter, 20 h. AID 2551. Potency, µM (top dose mostly 53.6 µM), for inactives: top-dose activity change, negative = inhibition, actives largely listed as inhibitors; also: potency is read from the fitted curve at half-maximal effect; % is scaled to controls: 0 for no effect and ±100 for the full control effect; nearly all actives have a fitted effect of over 60% in size
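Schneider cells (Drosophila), stable Gal4 DBD–ROR gamma + UAS-luc; 1 hr cmpd preincubation; Cu2+ induction 700 uM final; 20 hr ambient; luminescence.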
Six1-Eya2 blk = Six1/Eya2 interaction inhibition. AlphaScreen GST-Six1/His-Eya2 binding, biochemical; stronger effect = lower value. activity change, % (concentration not given with the values). hit rate 0.56% among 360,000. AID 651725; in the data active = activity change below about -65%; inconclusive = mostly about -30% to -63%; also: % is scaled to controls: 0 for no effect and ±100 for the full control effect
Target sequence (O00167 whole entry, looked up): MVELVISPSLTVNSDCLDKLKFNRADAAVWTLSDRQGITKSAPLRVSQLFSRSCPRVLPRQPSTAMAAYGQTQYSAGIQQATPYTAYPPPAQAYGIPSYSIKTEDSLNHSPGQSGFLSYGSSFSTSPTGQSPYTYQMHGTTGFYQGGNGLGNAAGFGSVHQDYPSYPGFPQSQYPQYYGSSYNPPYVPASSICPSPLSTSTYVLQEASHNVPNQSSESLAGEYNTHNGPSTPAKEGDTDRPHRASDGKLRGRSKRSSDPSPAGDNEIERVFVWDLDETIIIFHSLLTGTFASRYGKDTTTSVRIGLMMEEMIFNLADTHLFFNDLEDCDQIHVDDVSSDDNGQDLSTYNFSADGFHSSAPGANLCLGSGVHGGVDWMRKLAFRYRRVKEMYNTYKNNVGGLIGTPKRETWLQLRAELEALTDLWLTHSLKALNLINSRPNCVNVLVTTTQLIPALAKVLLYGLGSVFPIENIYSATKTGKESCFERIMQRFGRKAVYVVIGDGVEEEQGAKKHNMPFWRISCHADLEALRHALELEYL
Target sequence (Q15475 whole entry, looked up): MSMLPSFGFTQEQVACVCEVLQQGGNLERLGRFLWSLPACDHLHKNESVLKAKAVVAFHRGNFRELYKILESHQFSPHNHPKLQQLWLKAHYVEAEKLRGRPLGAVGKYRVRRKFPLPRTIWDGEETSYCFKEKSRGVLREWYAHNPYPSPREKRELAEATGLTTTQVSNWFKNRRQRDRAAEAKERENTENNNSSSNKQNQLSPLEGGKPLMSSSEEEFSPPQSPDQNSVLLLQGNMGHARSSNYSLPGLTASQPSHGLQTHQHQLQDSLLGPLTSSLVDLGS
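GST-Six1 + His-Eya2 (5X stock: 250/500 nM); Tris pH 8.0, 300 mM NaCl, 0.05% BSA, 0.02% Tween 20; GSH donor/Ni acceptor beads; 1 h 37 °C dark; AlphaScreen readout.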
Gal4-VP16 FLuc = counter-screen for ROR gamma inhibitors: Gal4-VP16 reporter; Potency, µM (highest dose often 53.6 µM), for inactives: at the highest dose activity, negative = inhibition, usual class: inhibitors; hit rate 3.5% among 310,000; Drosophila S2 Gal4-VP16 UAS-luciferase, luminescence, 20 h;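 also: Gal4-VP16 expression switched on by copper sulfate through the metallothionein promoter; potency is read from the fitted curve at half-maximal effect; % is scaled to controls: 0 for no effect and ±100 for the full control effect; nearly all actives have a fitted effect of over 50% in size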
CBFb-RUNX1 inh = blocks binding between human CBF-beta and RUNX1; AID 1477; 230,000 tested, under 10 active; Potency, µM (top dose mostly 59.8 µM), for inactives: at the top dose activity, negative = inhibition, hits mostly inhibitors; AlphaScreen CBFb-His/RUNX1-biotin binding, biochemical; also: % of control where 0% means no effect
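Read-out: AlphaScreen. Format: His-CBF-beta with biotinylated RUNX1 (30 nM each) preincubated 20 min, compound 15 min, Ni-chelate plus streptavidin beads 90 min; room temperature throughout.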
CtBP-E1A blk = blocks the CtBP interaction with E1A; activity change, % (no concentration beside the values); AlphaScreen GST-E1A/His-CtBP binding, 1536-well; stronger effect = lower value; hit rate 0.49% among 340,000; in the data active = activity change below about -65%; inconclusive = mostly about -30% to -63%; also: % is scaled to controls: 0 for no effect and ±100 for the full control effect
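Steps: dispense buffer (Tris pH 8.0, NaCl 300 mM, TCEP 1 mM, BSA, Tween 20); add 5X protein mix (GST-E1A, His-CtBP, 125 nM each); pin 23 nL compound; 2 h at 37 °C, dark; add 5X beads (50 ug/mL); 1 h; read.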
Numbers without * were called inactive; ? = inconclusive; . = not tested or not shown; [ ] = remark or other dose. An excerpt weighted towards active compounds, which were near 5.5% of everything screened. Unless noted, calls follow the shape of the dose curve; as a rule, active = well fitted curve in the direction sought with a large enough effect; inconclusive = small, poorly fitted or top-dose-only effect, or another doubt; inactive = no such curve, though single readings can be large; an effect the other way counts as inactive or inconclusive.

SMILES | MBNL1 CUG block | RORgamma inh | Six1-Eya2 blk | Gal4-VP16 FLuc | CBFb-RUNX1 inh | CtBP-E1A blk
Cc1c(O)c(O)cc2c1CC=C1[C@]3(C)CC[C@]4(C)CC[C@@](C)(C(=O)O)CC4[C@]3(C)CC[C@]12C (stereo not given in full) | . | ? | . | 13µM* | . | .
O=C(O)c1cc(Cl)ccc1Cl | . | -18% | . | -30% | 3%[21.7 µM] | .
COC(=O)[C@@H]1[C@@H](C(=O)OC)C2(c3ccccc3-c3ccccc32)N(c2ccc(Cl)cc2)N1C#N | ? | ? | -8 | 4.5µM* | ? | -1
O=[N+]([O-])c1ccc(-c2[se]c3ccccc3c2I)cc1 | . | 41% | . | 6% | . | .
CN1C(=O)CCS(=O)(=O)[C@@H]1c1ccc(Cl)cc1 | . | 12%[16.9 µM] | . | 11%[17 µM] | 17%[21.7 µM] | .
COC1C=CC23c4cc5c(cc4CN(CC2O)C3C1)OCO5 (stereo not given) | . | 3.2µM* | . | 1.3µM* | 8% | .
CC(C)Sc1nnc([C@@H](N)Cc2ccccc2)o1 | -13% | -57% | 6 | 11µM* | 3% | -6
CCOP(=O)(OCC)C(NC(=O)c1ccc(C)cc1)=C(Cl)Cl | 6% | -13% | 8 | 2% | 1% | 0
FC(F)(F)c1ccc(Cl)cc1 | . | -5% | . | -3% | 11%[21.7 µM] | .
CC[C@@]1(O)C(=O)OCc2c1cc1n(c2=O)Cc2cc3cc(O)ccc3nc2-1 | . | ? | . | ? | -18% | .
N[C@]1(C(=O)O)CC[C@@H](C(=O)O)C1 (racemic) | . | . | . | . | 10% | .
Clc1cccc(C(Cl)(Cl)Cl)n1 | . | 28% | . | -14% | 7%[21.7 µM] | .
O=C(N/N=C/c1c(O)n(Cc2ccco2)c(=O)[nH]c1=O)c1ccccc1O | 4% | 13µM* | -87* | 7% | ? | -89*
Cc1cc(C)c(-n2c(O)c(/C=N/NC(=O)c3ccncc3)c(=O)[nH]c2=O)c(C)c1 | 7% | -22% | -16 | 7% | -22% | ?
Cc1ccc(C)c(-n2c(C)nc3ccccc3c2=O)c1 | -14% | 24% | 1 | -9% | 4% | .
CC(C)=CCCC1(C)C=Cc2c(O)c3c(c(CC=C(C)C)c2O1)OC12C(CC4CC1C(C)(C)OC2(C/C=C(/C)C(=O)O)C4O)C3=O (stereo not given) | . | -9% | . | -30% | 10% | .
Cc1[nH]c(=O)n(C(C)(C)C)c(=O)c1Cl | . | 4% | . | 2% | 18% | .
CCCCC(=O)N/N=C/c1c(O)n(CCCC)c(=S)[nH]c1=O | . | -68% | -74* | ? | ? | -66*
C[C@]12CC(=CO)C(=O)C[C@@H]1CC[C@@H]1[C@@H]2CC[C@@]2(C)[C@H]1CC[C@]2(C)O | -12% | ? | . | 10µM* | 4% | .
Cc1nc2ccccc2c(=O)n1/N=C/c1cc(Br)cc(Br)c1O | . | . | -66* | . | . | -78*
C=CCn1c(-c2ccc([N+](=O)[O-])cc2)n[nH]c1=S | ? | 11µM* | 1 | ? | -5% | 9
ClC=CCl | . | 5% | . | -9% | 8%[21.7 µM] | .
C#CCN1C(C)=C(C(=O)CCO)[C@@H](c2cccc(-n3oo3)c2)C(C(=O)OC)=C1C | . | 26% | . | -8% | -12%[21.7 µM] | .
Cc1ccc(NC(=S)NC2CC3CCC(C2)N3Cc2ccco2)cc1C (stereo not given) | -2% | 14µM* | -4 | -19% | 3% | 0
O=C1C=C2C(=CCOC2O)O1 (stereo not given) | . | 1.1µM* | . | 0.89µM* | -1% | .
SMILES | MBNL1 CUG block | RORgamma inh | Six1-Eya2 blk | Gal4-VP16 FLuc | CBFb-RUNX1 inh | CtBP-E1A blk
Cc1ccc(C2=[N+]([O-])C3(CCCCC3=O)N(O)C2(C)C)cc1 (stereo not given) | 1% | 0.89µM* | 14 | 4µM* | 3% | 1
CC(C)[C@]1(NC(=O)[C@@H]2C=C3c4cccc5[nH]cc(c45)C[C@H]3N(C)C2)O[C@@]2(O)C3CCCN3C(=O)[C@H](Cc3ccccc3)N2C1=O (stereo not given in full) | . | 16% | . | -6% | ? | .
CCOC(=O)CBr | . | -45% | . | -15% | 4%[21.7 µM] | .
CC[C@@]1(O)C(=O)OCc2c1cc1n(c2=O)-c2cc3ccccc3nc2C1 | . | 0.13µM* | . | ? | ? | .
CCCCNS(=O)(=O)c1ccc(OCC(=O)N2CCN(Cc3ccc4c(c3)OCO4)CC2)cc1 | 1% | -8% | -3 | 5.6µM* | . | 0
Oc1cc(O)c2c(c1)OC(c1cc(O)c(O)c(O)c1)C(O)C2 (stereo not given) | . | 16% | . | -4% | ? | .
COC(C)(C)C | . | 2% | . | -12% | 12%[21.7 µM] | .
O=c1[nH]c(=O)n(CCC2=CCCCC2)c(O)c1/C=N/Nc1cccc2ccccc12 | 12% | -38% | -8 | ? | ? | 1
C[C@@H](N)[C@@H](O)c1ccc(O)c(O)c1 | . | -21%[10 µM] | . | -5% | . | .
CCN1C[C@]2(COC)CC[C@H](OC)[C@@]34C5C[C@@H]6[C@@H](OC)C[C@@]7(OCO[C@@]7([C@@H](O)C23)[C@@H]14)C5[C@H]6OC (stereo not given in full) | . | . | . | . | 16% | .
Cc1nnc2n1-c1ccc(Cl)cc1C(c1ccccc1)=NC2 | -9% | 2.5µM* | . | 25% | 0% | .
S=C=Nc1ccccn1 | 2% | 5µM* | 5 | ? | 6% | 1
CCN1CCN(S(=O)(=O)c2ccc(Cl)c(C(=O)N(CC)CC(=O)Nc3ccc(OC)cc3)c2)CC1 | -2% | 5.6µM* | 1 | -14% | . | 0
Oc1cc(Cl)cc(Cl)c1 | . | 28% | . | -1% | 12%[21.7 µM] | .
CC1CC(C)C(=O)[C@H](C(O)CC2CC(=O)NC(=O)C2)C1 (stereo not given in full) | . | 0.32µM* | . | 2% | 8% | .
CCOC(=O)C(SP(=S)(OC)OC)c1ccccc1 (stereo not given) | . | 13µM* | . | ? | 21% | .
Cc1ccc2c(Cl)cc(Cl)c(OCC(=O)N(C(C)C)C(C)C)c2n1 | -2% | 6.3µM* | -2 | 1% | -2% | -19
Cc1nc2ccccc2c(=O)n1-c1cc([N+](=O)[O-])cc([N+](=O)[O-])c1 | ? | 1.1µM* | -3 | -24% | . | 6
CCn1c(=O)oc2cc(NC(=O)CCl)ccc21 | -1% | 11µM* | -4 | ? | 15% | 0
COc1ccc(C(C)=O)cc1CN1CC=C(c2ccccc2)CC1 | 2% | -30% | -1 | 2% | . | -1
O=C(N/N=C/c1cc(Br)c(Br)s1)c1ccncc1 | ? | 0.56µM* | ? | 1µM* | -10% | -13
O=C1C=CC(=O)c2c1ccc1c2ccc2ccccc21 | . | ? | . | ? | 5%[21.7 µM] | .
Cc1nc2ccccc2c(=O)n1-c1ccncc1 | -1% | 0% | 3 | 9% | -9% | 2

Screening results from PubChem BioAssay.
